From PubChem BioAssay
HepG2 viability – HepG2 cytotoxicity, counter-screen for TGF-b inhibitors; AID 588856; HepG2 CAGA-GFP viability, ATP luminescence, 18 h; 410,000 compounds, 0.76% hits; Potency, µM (top dose mostly 46.1 µM), without a hit: top-dose activity change, negative = cytotoxicity, hits mostly cytotoxic; note: potency is the fitted concentration of half-maximal effect
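HepG2 CAGA-GFP cells (1000/well, DMEM with 1% FBS) received compound, then TGF-beta at 500 pg/mL final, and were incubated 18 hours at 37 degrees C. Viability was read by CellTiter-Glo luminescence. Media-only wells were set as complete cell-killing and DMSO as no toxicity.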
DT40 TDP1 no CPT – qHTS for Inhibitors of human tyrosyl-DNA phosphodiesterase 1 (TDP1): qHTS in cells in absence of CPT; Potency, µM (doses to about 46.2 µM), without a hit: top-dose activity change, negative = growth inhibition, actives largely listed as inhibitors; AID 686978, 2013; 420,000 compounds, 15% hits; DT40 Tdp1-/- hTDP1 cells, no CPT, ATP luminescence, 48 h; note: potency is the fitted concentration of half-maximal effect; % is set by controls: 0 for no effect and ±100 for the full control effect; nearly all actives have a fitted effect of over 55% in size
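Luminescent ATP content (CellTiter-Glo) served as the growth readout. Knockout chicken DT40 cells expressing human TDP1 were exposed to compounds without camptothecin for a minimum 48 hr at 37 °C.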
TGFb SMAD3 inh – inhibitors of TGF-b signaling; HepG2 CAGA-GFP TGF-b/SMAD3 reporter, GFP fluorescence, 18 h; TGF-beta stimulated, 500 pg/mL final; 410,000 compounds, 1.2% hits; Potency, µM (series often up to 46.1 µM), without a hit: top-dose activity, negative = inhibition, most hits filed as inhibitors; note: potency is the fitted concentration of half-maximal effect; % is set by controls: 0 for no effect and ±100 for the full control effect; nearly all actives have a fitted effect of over 65% in size
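Inhibition of TGF-beta-driven CAGA-GFP reporter expression in HEPG2 cells is measured by cellular GFP fluorescence after 18 h stimulation with 500 pg/mL recombinant TGF-beta in 1% FBS medium at 37 degrees C.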
IL-1B inflam inh – inflammasome signaling inhibition, IL-1 beta readout; THP-1 LPS/ATP IL-1B secretion, AlphaLISA, 16 h; stronger effect = lower value; activity change, % at 57.5 µM; 360,000 compounds, 4.7% hits; AID 743279; in the data active = activity change below about -50%; inconclusive = mostly about -30% to -49%; note: % is set by controls: 0 for no effect and ±100 for the full control effect
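Secreted IL-1B measured by AlphaLISA bead assay after 16 h compound exposure of THP-1 cells; compounds (final up to 57.5 uM) added 1 h before LPS (250 ng/mL) and ATP (1.25 mM) stimulation; lower signal means less secretion.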
DT40 TDP1 CPT – DT40-hTDP1 cell growth loss with CPT; chicken DT40 Tdp1-/-;hTDP1 cells + 20 nM CPT, ATP luminescence, 48 h; Potency, µM (highest dose often 46.2 µM), for the others: at the top dose activity change, negative = growth inhibition, most hits filed as inhibitors; 420,000 compounds, 12% hits; note: potency is the fitted concentration of half-maximal effect; % is set by controls: 0 for no effect and ±100 for the full control effect; nearly all actives have a fitted effect of over 55% in size
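Chicken DT40 Tdp1-/- cells stably complemented with human TDP1 were seeded at 400 cells/well in medium containing 20 nM camptothecin, exposed to pin-transferred compounds, and grown at 37 °C for at least 48 hr. Viability was read as ATP luminescence.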
TDP1 inh – TDP1 (human) enzyme inhibition | Q9NUW8 | recombinant TDP1, AlphaScreen DNA substrate cleavage | Potency, µM (doses to about 130 µM), for the others: at the highest dose activity change, negative = inhibition, usual class: inhibitors | 350,000 compounds, 0.28% hits; note: potency is the fitted concentration of half-maximal effect; % is set by controls: 0 for no effect and ±100 for the full control effect; nearly all actives have a fitted effect of over 40% in size
Target sequence (Q9NUW8 whole entry, looked up): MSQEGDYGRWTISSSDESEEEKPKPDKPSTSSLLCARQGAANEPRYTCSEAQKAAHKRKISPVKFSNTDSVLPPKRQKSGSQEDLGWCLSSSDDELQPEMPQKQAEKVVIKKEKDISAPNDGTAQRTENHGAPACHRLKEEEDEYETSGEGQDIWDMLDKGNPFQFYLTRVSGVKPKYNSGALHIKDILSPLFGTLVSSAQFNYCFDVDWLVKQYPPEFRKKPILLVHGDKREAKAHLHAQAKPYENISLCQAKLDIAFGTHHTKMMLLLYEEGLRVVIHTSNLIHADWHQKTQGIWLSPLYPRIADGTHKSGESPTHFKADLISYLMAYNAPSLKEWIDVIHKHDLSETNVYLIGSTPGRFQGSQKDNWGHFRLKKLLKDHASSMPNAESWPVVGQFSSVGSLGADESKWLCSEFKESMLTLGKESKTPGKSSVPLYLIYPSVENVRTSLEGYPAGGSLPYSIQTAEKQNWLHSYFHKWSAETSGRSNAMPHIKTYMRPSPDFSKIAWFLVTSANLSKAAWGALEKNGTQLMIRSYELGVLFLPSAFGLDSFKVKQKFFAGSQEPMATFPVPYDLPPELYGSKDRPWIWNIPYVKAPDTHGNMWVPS
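E. coli-derived human Tdp1, 1 nM final. Cpd preinc 15 min RT; substrate 15 nM final, 5 min RT; AS bead mix 10 ug/ml final, 10 min RT. Signal loss = tyrosine-FITC cleavage. No-enzyme wells = max signal.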
* = called active by the depositor; u = inconclusive; x = no result given. An excerpt weighted towards active compounds, which were near 18% of everything screened. Unless noted, calls come from the whole dose curve; as a rule, active = well fitted curve in the direction sought with a large enough effect; inconclusive = small, poorly fitted or top-dose-only effect, or another doubt; inactive = no such curve, though single readings can be large; an effect the other way counts as inactive or inconclusive.

SMILES	HepG2 viability	DT40 TDP1 no CPT	TGFb SMAD3 inh	IL-1B inflam inh	DT40 TDP1 CPT	TDP1 inh
O=S(=O)(c1ccc(Br)s1)N1CCC(Cc2ccccc2)CC1	-13.1%	u	-6.3%	-3.2	14.1µM*	-3.5%
COc1ccc([C@H]2CC(=O)C=C(c3ccc(SC)cc3)C2)cc1OC	1.8%	14.6µM*	u	-13.4	9.2µM*	4.0%
Cc1noc(C)c1S(=O)(=O)N1CCC(C(=O)N2CCN(c3ccccc3)CC2)CC1	-9.2%	u	4.4%	x	-0.1%	2.5%
CCCN1C(=O)c2ccccc2NC1c1ccc(OC)c(COc2ccc([N+](=O)[O-])c(C)c2)c1 (configuration not stated)	-4.5%	17.8µM*	17.2%	x	u	-4.2%
COc1cc(C)ccc1OCc1cc(C(=O)N(Cc2c(C)nn(C)c2C)C2CC2)no1	-14.4%	16.4µM*	-20.7%	-2.0	u	2.1%
COc1ccc(CN(C)C(C)C(=O)N(C)CC(=O)Nc2ccc(C)cc2)cc1F (configuration not stated)	-37.4%	u	-27.1%	-4.6	-5.4%	-1.2%
CCN1CCN(c2ncc3c(n2)CCN(Cc2cc(Br)cs2)C3)CC1	-10.8%	20.6µM*	-12.3%	x	18.4µM*	3.8%
CCCSc1nnc(-c2cnn(-c3ccccc3)c2-n2cccc2)n1C	11.2%	14.6µM*	3.0%	-8.0	18.4µM*	3.8%
CCC(C)NC(=O)Cn1c(=O)n(-c2ccc(OC)cc2)c(=O)c2ccc(C(=O)NCc3ccc(C)cc3)cc21 (configuration not stated)	6.2%	-9.7%	-2.2%	-16.7	13.5%	-2.7%
CC(=O)N/C(=C\c1ccccc1)C(=O)NCC(=O)O	12.3%	5.2%	12.2%	18.3	3.3%	0.0%
CCc1cc2c(cc3c(=O)n(CC(=O)NCCc4ccccc4)ncn32)s1	1.0%	-20.7%	-4.6%	x	-0.6%	5.9%
O=C(CNC(=O)c1ccc(Cl)cc1)NNc1c(F)c(F)cc(F)c1F	-4.6%	-17.1%	22.9%	0.1	-13.5%	0.5%
C=CCN1C(c2ccc(OCC)cc2)=CS/C1=C(\C#N)c1nnc2n1CCCCC2	-45.3%	29.1µM*	-26.4%	-4.1	u	5.6%
O=C(NCCn1cc(SCc2ccc(Br)cc2)c2ccccc21)c1cccs1	-26.5%	23.1µM*	u	x	23.1µM*	5.8%
CCC/C=C1/CCCOC(C(=O)NCc2ccc(C)o2)(C(F)(F)F)C1 (configuration not stated)	-19.1%	10.3µM*	u	-62.7*	7.31µM*	4.9%
CC1CCN(C(=O)COC(=O)c2cccc(S(=O)(=O)N(C)c3ccccc3)c2)CC1	-6.6%	u	u	14.0	u	-1.5%
Oc1ccccc1C1=NN(c2ccccc2)C(c2ccc(F)cc2)C1 (configuration not stated)	-11.0%	u	0.0%	-6.9	-15.5%	x
CC1CCCN(C(=O)C2CCN(S(=O)(=O)c3ccc4c(c3)CC(C)N4C(=O)C3CC3)CC2)C1 (configuration not stated)	-4.5%	u	u	-13.1	u	2.4%
CC(=O)c1ccc(Nc2nc(N3CCOCC3)nc(N3CCOCC3)n2)cc1	-36.8%	-20.0%	8.7%	-54.4*	u	4.2%
Cc1ccccc1-c1noc(-c2ccc(NCc3cccnc3)c([N+](=O)[O-])c2)n1	-17.5%	2.31µM*	1.4%	x	4.11µM*	-2.9%
Cc1ccc(Cn2c(CNS(=O)(=O)c3ccc(C(C)(C)C)cc3)nc3cccnc32)cc1	-42.1%	u	u	x	u	11.0%
COC(=O)c1ccccc1NC(=O)Cn1nc(C(F)(F)F)c2c1CCCC2	-31.3%	7.31µM*	u	x	23.1µM*	-4.2%
CCN(CC)C(=O)c1ccccc1NC(=O)c1cccc(S(=O)(=O)N(CC)CC)c1	-11.5%	-10.2%	9.0%	-16.2	-16.2%	1.3%
